Unmarked numbers belong to inactive results. Results filed as inconclusive are left out. Where a call stands in place of a potency, no number is given. The source made the active and inactive calls. Unless noted, calls come from the whole dose curve; as a rule, active = well fitted curve in the direction sought with a large enough effect in the repeat runs; inconclusive = weak or mixed curves; inactive = no such curve, though single readings can be large; an effect the other way counts as inactive or inconclusive.
How the values were obtained:
[1] = A CellTox Green Cytotoxicity Assay to monitor cytotoxicity in HepG2 cells - 0 hour (AID 1224882); note: nearly all actives have a fitted effect of over 35% in size
Procedure, shortened: (§1)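 Fluorescent DNA-binding dye, 600 HepG2 cells/well, 5 h preincubation then compound in DMSO; same plates read at 0–40 h, 37 C.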

[2] = A CellTox Green Cytotoxicity Assay to monitor cytotoxicity in HepG2 cells - 32 hour (AID 1224883); note: nearly all actives have a fitted effect of over 50% in size; note: potency is the fitted concentration of half-maximal effect
Procedure, shortened: as §1

[3] = A CellTox Green Cytotoxicity Assay to monitor cytotoxicity in HEK293 cells - 8 hour (AID 1224884); note: nearly all actives have a fitted effect of over 35% in size
Procedure, shortened: (§2)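 Homogeneous no-lysis format: HEK293 cell suspension mixed with CellTox Green reagent, seeded, incubated 5 h at 37 C/5% CO2, then dosed by pintool with compound in DMSO.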

[4] = qHTS RealTime-Glo MT Cell Viability Assay in HepG2 cells - 16 hour (AID 1224885); note: nearly all actives have a fitted effect of over 50% in size
Procedure, shortened: (§3)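 Cells + NanoLuc/prosubstrate dispensed (600 cells/well) → 5 h at 37 C/5% CO2 → compounds in DMSO transferred → 40 h incubation at 37 C, luminescence read at 0, 8, 16, 24, 32, 40 h.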

[5] = qHTS RealTime-Glo MT Cell Viability Assay in HEK293 cells - 24 hour (AID 1224886); note: top concentration of the series differs between compounds; nearly all actives have a fitted effect of over 50% in size
Procedure, shortened: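 Tox21 10K qHTS, HEK293, 600 cells/well, RealTime-Glo reagent co-dispensed with cells; 5 h preincubation, compound by pintool, 37 C, luminescence at 0–40 h.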

[6] = qHTS RealTime-Glo MT Cell Viability Assay in HEK293 cells - 8 hour (AID 1224887); note: top concentration of the series differs between compounds; nearly all actives have a fitted effect of over 50% in size
Procedure, shortened: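 Measured as luminescence from the same continuously cultured HEK293 wells at successive time points (0, 8, 16, 24, 32, 40 h) after compound addition. Reagent present from seeding; dosing at 5 h; incubation 37 C.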

[7] = qHTS RealTime-Glo MT Cell Viability Assay in HepG2 cells - 0 hour (AID 1224889); note: nearly all actives have a fitted effect of over 50% in size
Procedure, shortened: as §3

[8] = A CellTox Green Cytotoxicity Assay to monitor cytotoxicity in HepG2 cells - 8 hour (AID 1224890); note: nearly all actives have a fitted effect of over 45% in size; note: potency is the fitted concentration of half-maximal effect
Procedure, shortened: as §1

[9] = qHTS assay to identify small molecule antagonists of the estrogen receptor alpha (ER-alpha) signaling pathway using the BG1 cell line in the presence of 0.1 nM 17-beta-estradiol - cell viability counter screen (AID 1259241); note: nearly all actives have a fitted effect of over 40% in size
Procedure, shortened: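 Cytotoxicity counter-screen: live-cell protease activity measured by fluorescence (30 min reagent step) in the same wells. Cells were VM7Luc4E2 with endogenous ER-alpha and ERE-driven luciferase, treated 22 hr at 37C alongside 0.1 nM 17beta-estradiol final.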

[10] = qHTS assay to identify small molecule antagonists of the androgen receptor (AR) signaling pathway using the MDA cell line in the presence of 0.5 nM R1881 - cell viability counter screen (AID 1259242); note: nearly all actives have a fitted effect of over 45% in size
Procedure, shortened: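 Human breast carcinoma MDA-kb2 cells, cultured without CO2, receive compounds alongside 0.5 nM (final) R1881 agonist. After 16 hr at 37C, viability is taken as live-cell protease signal.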

[11] = qHTS assay to identify small molecule HDAC inhibitors (AID 1259364); note: potency is the fitted concentration of half-maximal effect;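 note: wild-type HCT-116 cells with endogenous class I/II HDAC activity; nearly all actives have a fitted effect of over 45% in size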
Procedure, shortened: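 After a 2 hr compound incubation (37C, 5% CO2), HCT-116 cells seeded at 1,500/well the day before received HDAC-Glo reagent; signal read as luminescence after 30 min at room temperature.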

[12] = qHTS assay to identify small molecule HDAC inhibitors - cell viability counter screen (AID 1259365); note: nearly all actives have a fitted effect of over 50% in size; note: potency is the fitted concentration of half-maximal effect
Procedure, shortened: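 CellTiter-Glo luminescence (30 min, room temperature) reported viability after a 2 h compound exposure at 37 C. Cells: wild-type HCT-116, 1,500 per well, seeded the night before.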

[13] = qHTS assay to identify small molecule agonists of the sonic hedgehog signaling (Shh) pathway - cell viability counter screen (AID 1259366); note: nearly all actives have a fitted effect of over 50% in size
Procedure, shortened: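 Cytotoxicity counter screen: CellTiter-Fluor reagent added after 23 h compound exposure, then 1 h at 37C and fluorescence read. Cells were 3T3 Gli1-Luc, seeded 2,000 per well and dosed 4 h post-plating.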

[14] = qHTS assay to identify small molecule antagonists of the sonic hedgehog signaling (Shh) pathway - cell viability counter screen (AID 1259367); note: nearly all actives have a fitted effect of over 55% in size
Procedure, shortened: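 Conditioned medium drove Shh signaling in 3T3 Gli1-Luc cells exposed to compounds at 37C and 5% CO2. Viability was determined from CellTiter-Fluor fluorescence, with reagent incubated 1 hr after 23 hr of treatment.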

[15] = qHTS assay to identify small molecule agonists of the sonic hedgehog signaling (Shh) pathway (AID 1259368; calls by dose curve;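 note: NIH/3T3-derived 3T3Gli1-Luc cells carrying a stable Gli1-driven firefly luciferase reporter; series mostly up to about 92 µM; nearly all actives have a fitted effect of over 15% in size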)
Procedure, shortened: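 Stable NIH/3T3 Gli1-Luc reporter clone; 24 hr cpd exposure after a 4 hr settling period; luminescence endpoint.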

[16] = molecular target: Androgen receptor (Homo sapiens) (UniProt P10275); assay: qHTS assay to identify small molecule antagonists of the androgen receptor (AR) signaling pathway using the MDA cell line in the presence of 0.5 nM R1881 (AID 1259243); note: nearly all actives have a fitted effect of over 50% in size; note: potency is the fitted concentration of half-maximal effect
Androgen receptor (Homo sapiens), sequence (P10275 whole entry, looked up): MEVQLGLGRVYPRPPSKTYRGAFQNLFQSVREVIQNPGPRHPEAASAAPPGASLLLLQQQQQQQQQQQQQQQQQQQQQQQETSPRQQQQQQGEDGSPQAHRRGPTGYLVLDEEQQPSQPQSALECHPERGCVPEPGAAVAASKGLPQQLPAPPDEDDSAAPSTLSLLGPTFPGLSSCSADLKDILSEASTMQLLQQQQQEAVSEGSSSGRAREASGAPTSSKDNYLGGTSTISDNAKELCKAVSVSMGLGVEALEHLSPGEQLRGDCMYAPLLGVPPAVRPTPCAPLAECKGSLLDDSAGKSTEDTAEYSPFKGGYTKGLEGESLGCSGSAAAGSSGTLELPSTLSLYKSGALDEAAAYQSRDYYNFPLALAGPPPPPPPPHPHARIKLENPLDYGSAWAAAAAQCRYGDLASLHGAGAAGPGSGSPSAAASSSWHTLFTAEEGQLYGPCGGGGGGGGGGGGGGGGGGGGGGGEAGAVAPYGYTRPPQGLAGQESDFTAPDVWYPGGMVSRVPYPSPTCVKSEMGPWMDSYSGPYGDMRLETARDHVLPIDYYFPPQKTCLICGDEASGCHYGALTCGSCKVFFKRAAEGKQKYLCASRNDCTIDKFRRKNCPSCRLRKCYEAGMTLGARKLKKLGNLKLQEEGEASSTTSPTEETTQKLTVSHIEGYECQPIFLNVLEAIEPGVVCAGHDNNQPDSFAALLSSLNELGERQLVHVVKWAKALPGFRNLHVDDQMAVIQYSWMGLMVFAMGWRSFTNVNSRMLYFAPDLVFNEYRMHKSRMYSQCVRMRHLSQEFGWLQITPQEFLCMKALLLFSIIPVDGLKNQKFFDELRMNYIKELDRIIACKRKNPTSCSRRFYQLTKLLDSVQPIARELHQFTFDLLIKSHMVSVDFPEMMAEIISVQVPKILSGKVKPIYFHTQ
Procedure, shortened: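 Cells: MDA-kb2 (MMTV-luc). Stimulus: 0.5 nM R1881. Time: 16 hr, 37C, no CO2. Detection: ONE-Glo luminescence after 30 min at RT.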

[17] = qHTS assay to identify small molecule antagonists of the sonic hedgehog signaling (Shh) pathway (AID 1259369; calls by dose curve; note: nearly all actives have a fitted effect of over 45% in size; note: potency is the fitted concentration of half-maximal effect)
Procedure, shortened: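 Gli1 transcriptional reporter (firefly Luc) in NIH/3T3 background, conditioned-medium activated. 24hr exposure, luminescence endpoint.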

[18] = molecular target: Estrogen receptor (Homo sapiens) (UniProt P03372); assay: qHTS assay to identify small molecule antagonists of the estrogen receptor alpha (ER-alpha) signaling pathway using the BG1 cell line in the presence of 0.1 nM 17-beta-estradiol (AID 1259244); note: nearly all actives have a fitted effect of over 50% in size
Estrogen receptor (Homo sapiens), sequence (P03372 whole entry, looked up): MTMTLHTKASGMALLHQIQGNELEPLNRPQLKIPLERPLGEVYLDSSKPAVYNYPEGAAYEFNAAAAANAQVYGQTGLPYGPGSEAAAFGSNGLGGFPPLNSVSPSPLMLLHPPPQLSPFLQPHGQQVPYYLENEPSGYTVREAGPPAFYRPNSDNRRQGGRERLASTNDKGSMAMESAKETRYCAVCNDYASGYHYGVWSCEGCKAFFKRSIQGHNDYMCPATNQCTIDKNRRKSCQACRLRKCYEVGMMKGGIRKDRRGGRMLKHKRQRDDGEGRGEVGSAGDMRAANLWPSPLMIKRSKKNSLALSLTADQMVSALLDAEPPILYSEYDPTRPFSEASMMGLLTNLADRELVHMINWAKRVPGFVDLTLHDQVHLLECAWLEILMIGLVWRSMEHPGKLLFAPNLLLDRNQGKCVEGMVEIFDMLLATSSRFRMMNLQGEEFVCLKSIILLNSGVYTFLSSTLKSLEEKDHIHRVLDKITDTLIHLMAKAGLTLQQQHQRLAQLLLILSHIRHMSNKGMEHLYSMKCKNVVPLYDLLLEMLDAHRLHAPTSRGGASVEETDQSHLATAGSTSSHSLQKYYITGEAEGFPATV
Procedure, shortened: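 Seeding of stripped-serum-adapted VM7Luc4E2 cells, 24 h attachment, compound transfer, then 0.1 nM final 17beta-estradiol; after 22 h incubation, ONE-Glo reagent and luminescence reading.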

[19] = A CellTox Green Cytotoxicity Assay to monitor cytotoxicity in HEK293 cells - 16 hour (AID 1224888); note: nearly all actives have a fitted effect of over 35% in size
Procedure, shortened: as §2

Row | SMILES | Potency [1] | Potency [2] | Potency [3] | Potency [4] | Potency [5] | Potency [6] | Potency [7] | Potency [8] | Potency [9] | Potency [10] | Potency [11] | Potency [12] | Potency [13] | Potency [14] | outcome [15] | Potency [16] | Potency [17] | Potency [18] | Potency [19]
1 | CCC(Cl)CCC(Cl)C(Cl)CC(Cl)C(Cl)C(Cl)CCl (centres undefined) | inactive | inactive | inactive | inactive | inactive | inactive | inactive | inactive | inactive | inactive | inactive | inactive | inactive | inactive | inactive |  |  |  | 
2 | CCN(CC)c1ccc(C(=C2C=CC(=[N+](CC)CC)C=C2)c2cc(S(=O)(=O)O)ccc2S(=O)(=O)[O-])cc1 | inactive | inactive | inactive | inactive | inactive | inactive | inactive | inactive |  |  | 9.44 µM (active) | 11.9 µM (active) |  |  | inactive | 7.5 µM (active) | 2.66 µM (active) |  | 
3 | Nc1ccc([N+](=O)[O-])c(C(F)(F)F)c1 | inactive | inactive | inactive | inactive | inactive | inactive | inactive | inactive |  | inactive | inactive | inactive | inactive | inactive | inactive |  |  | inactive | 
4 | Nc1ccccc1S(=O)(=O)c1ccccc1 | inactive | inactive | inactive | inactive | inactive | inactive | inactive |  | inactive | inactive | inactive | inactive | inactive | inactive | inactive |  |  |  | inactive
5 | CCO[Si](CCCCl)(OCC)OCC | inactive | inactive | inactive | inactive | inactive | inactive | inactive | inactive |  | inactive | inactive | inactive | inactive | inactive | inactive |  | inactive | inactive | 
6 | Cc1cccc(Nc2ccccc2)c1 | inactive | 38.9 µM (active) | inactive | inactive | inactive |  | inactive | 49 µM (active) | inactive | inactive | inactive | inactive | inactive | inactive | inactive | 24.3 µM (active) | inactive |  | inactive
7 | CN(Cc1ccc(C(C)(C)C)cc1)Cc1cccc2ccccc12 | inactive | inactive | inactive | inactive | inactive | inactive | inactive | inactive | inactive | inactive | inactive | inactive | inactive | inactive | inactive |  | inactive | inactive | 
8 | CCNc1cc(O)ccc1C | inactive | inactive | inactive | inactive | inactive | inactive | inactive | inactive |  | inactive | inactive | inactive |  |  | inactive |  |  | inactive | 
9 | Cc1ccc(C(C)OC(=O)C2(C)CCC(C(=O)O)C2(C)C)cc1 (centres undefined) | inactive | inactive | inactive | inactive | inactive | inactive | inactive |  | inactive | inactive | inactive | inactive | inactive | inactive | inactive |  | inactive |  | inactive
10 | CCCCCCc1ccc(-c2ccc(C#N)cc2)cc1 | inactive | inactive | inactive | inactive | inactive | inactive | inactive | inactive | inactive | inactive | inactive | inactive | inactive | inactive | inactive |  | inactive |  | 
11 | CCCCO | inactive | inactive | inactive | inactive | inactive | inactive | inactive | inactive | inactive | inactive | inactive | inactive | inactive | inactive | inactive |  | inactive |  | 
12 | COC(C)OC | inactive | inactive | inactive | inactive | inactive | inactive | inactive |  | inactive | inactive | inactive | inactive | inactive | inactive | inactive |  |  | inactive | inactive
13 | Nc1cccc([N+](=O)[O-])c1 | inactive | inactive | inactive | inactive | inactive | inactive | inactive | inactive | inactive | inactive | inactive | inactive | inactive | inactive | inactive | inactive | inactive | inactive | 
14 | CN1C[C@H]2c3ccccc3Oc3ccc(Cl)cc3[C@@H]2C1 | inactive | 26.8 µM (active) | inactive | inactive | inactive | inactive |  | inactive | inactive | inactive | inactive |  |  |  | inactive |  |  | inactive | inactive
15 | CN(C)CCCN1c2ccccc2Sc2ccccc21 | inactive | 23.9 µM (active) | inactive | inactive | inactive | inactive |  | inactive | inactive | inactive | inactive | inactive |  |  | inactive |  | 11.9 µM (active) |  | inactive
16 | NS(=O)(=O)c1ccc(N2CCCCS2(=O)=O)cc1 | inactive | inactive | inactive | inactive | inactive | inactive | inactive |  | inactive | inactive | inactive | inactive | inactive |  | inactive | inactive | inactive | inactive | inactive
17 | CCOC(=O)C(O)c1ccccc1 (centres undefined) | inactive | inactive | inactive | inactive | inactive | inactive | inactive |  | inactive | inactive | inactive | inactive | inactive | inactive | inactive | inactive | inactive | inactive | 
